Hits are enriched below; roughly 13% of the tested compounds scored in any of these assays.
HCMV inh = human cytomegalovirus inhibition. HFF cells, HCMV-luciferase reporter, 72 h; active compounds read low. activity change, negative = inhibition, % at 57.5 µM. 410,000 compounds, 4.5% hits. AID 1259415; in the data active = activity change below about -60%; inconclusive = no clear call, values can overlap the other calls; inactive = above about -39%
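Compounds were evaluated in HFFs infected with an HCMV luciferase reporter virus (MOI 1 PFU/cell). Luciferase in lysates collected 72 h post infection served as the replication measure.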
HCV inhibitor = inhibitors of hepatitis C virus infection; Potency, µM (doses to about 41.8 µM), without a hit: at the top dose activity change, negative = inhibition, hits mostly inhibitors; Huh7.5.1 HCVcc-Cre infection, luciferase reporter, 44 h; 340,000 compounds, 3.4% hits; AID 651820; note: potency is the fitted concentration of half-maximal effect
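Infectious HCV cell culture screen: compound-treated cells (1,000/well, pre-plated 4 h) are infected with HCVcc-Cre at roughly 0.5 moi and grown 44 h. Infection is quantified by luciferase signal after 15 min substrate incubation at room temperature.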
Pf growth 48h = P. falciparum growth inhibition at 48 hours (one generation); P. falciparum luciferase growth in erythrocytes, 48 h; Potency, µM (highest dose often 28.7 µM), inactives show at the highest dose activity change, negative = inhibition, usual class: inhibitors; 310,000 compounds, 5.9% hits; AID 504832; note: potency is the fitted concentration of half-maximal effect
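Luminescence readout; reporter = integrated firefly luciferase in P. falciparum. RBC culture at 2% hematocrit, 0.1% parasitemia final, 37 C/5% CO2; decreased signal taken as growth inhibition.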
Pf growth 96h = inhibits malaria parasite growth, 96 h; AID 504834; P. falciparum luciferase reporter growth, 96 h; Potency, µM (top dose mostly 28.7 µM), without a hit: at the highest dose activity change, negative = inhibition, usual class: inhibitors; 320,000 compounds, 6.9% hits; note: potency is the fitted concentration of half-maximal effect
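Delayed-death screen, second-generation endpoint: infected erythrocytes, 2% hematocrit, 0.05% parasitemia final; 96 hours at 37 C, 5% CO2; luciferase detection reagent; luminescence decrease equals reduced growth.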
* hit, by the source's call; ? = inconclusive; nt = no result shown. Unless noted, calls come from the whole dose curve; as a rule, active = well fitted inhibition curve with a large enough effect; inconclusive = small, poorly fitted or top-dose-only effect, or another doubt; inactive = no such curve, though single readings can be large or run the other way. % is set by controls: 0 for no effect and ±100 for the full control effect.

SMILES	HCMV inh	HCV inhibitor	Pf growth 48h	Pf growth 96h
Cc1ccc(-c2cc(C(=O)N/N=C/c3ccoc3)c3ccccc3n2)cc1	2.7	-8.7%	-1.2%	9.28µM*
O=C(Cn1ccc2cc(S(=O)(=O)N3CCCCCC3)ccc21)NCc1cccc(Cl)c1	63.7	nt	nt	nt
O=C(C1CCCN(S(=O)(=O)Cc2ccccc2)C1)N1CCC(Cc2ccccc2)CC1 (stereo unspecified)	-4.6	?	nt	?
COC(=O)C1(Cc2cc(-c3ccccc3)no2)CCN(C(=O)OC(C)(C)C)CC1	?	-23.0%	33.1%	0.0%
CCC1Nc2ncnc(N3CCN(c4ccccc4)CC3)c2N(Cc2ccc(C)cc2)C1=O (stereo unspecified)	13.6	2.82µM*	?	11.7µM*
CC(=O)Nc1cccc(NC(=O)CSc2ncc(-c3ccc(Cl)cc3)n2Cc2ccco2)c1	-34.7	10µM*	?	?
Cc1cccc(NC(=O)C2CCCN(c3nnc(-n4c(C)ccc4C)s3)C2)c1C (stereo unspecified)	-6.4	nt	nt	nt
CC(C)(C)OC(=O)N1CCC(CC2CC(c3ccccc3)=NO2)(C(=O)NCc2ccccc2)CC1 (stereo unspecified)	3.0	6.4%	0.262µM*	?
O=C(NCc1cccc(Cl)c1)c1oc(=O)c2ccccc2c1-c1ccccc1	-68.7*	nt	nt	nt
Cc1ccc2nc(N3C(=O)C(O)=C(C(=O)c4ccc(C)o4)C3c3ccco3)sc2c1 (stereo unspecified)	22.4	32.9%	51.7%	6.75µM*
COc1ccccc1CCC(=O)OCC(=O)c1c(N)n(CC(C)C)c(=O)n(C)c1=O	-2.8	-14.2%	-11.1%	?
COc1ccc(N(C)C(=O)c2ccc3nc(-c4ccccc4)c(-c4ccccc4)nc3c2)cc1	7.7	11.2µM*	?	?
COc1ccc(-c2csc(NC(=O)c3cc(-c4cccs4)nc4ccccc34)n2)c(OC)c1	-7.9	22.6%	?	?
CN1CCc2c(sc3c2c(=O)n(-c2cccc(Cl)c2)c2nncn32)C1	-15.9	?	nt	nt
CCOC(=O)C1CSCCS(=O)(=O)N1Cc1ccccc1C (stereo unspecified)	-5.2	nt	nt	nt
Cc1ccc(-c2ccc(CCC(=O)O)n2-c2ccc(C(C)C)cc2)cc1	6.0	nt	nt	nt
Cn1ncc2c(Nc3ccccc3Cl)nc(Nc3ccccc3Cl)nc21	-17.1	6.31µM*	7.38µM*	?
CC1(C(=O)NS(=O)(=O)c2cccc(OC(F)F)c2)CCN1C(=O)CCc1cccs1 (stereo unspecified)	-20.8	nt	nt	nt
CCOC(=O)c1cnc(N)nc1-c1ccccc1	-9.9	18.1%	nt	nt
CC(C)(C)CC(=O)NCC(c1ccc2c(c1)OCO2)N1CCN(c2ccccc2)CC1 (stereo unspecified)	-1.8	nt	nt	nt
O=C(COc1ccccc1)Nc1ccc(S(=O)(=O)Nc2ccccn2)cc1	2.6	-6.9%	-23.7%	1.4%
Cc1ccc(CNC(=O)c2ccc(N3CCC4(CC3)CC(c3ccccc3)=NO4)c(NC(=O)c3ccccc3)c2)cc1	1.2	4.5%	4.65µM*	?
CCC1Nc2ncnc(N3CCc4ccccc4C3)c2N(Cc2ccc(Cl)cc2)C1=O (stereo unspecified)	-4.2	14.6%	nt	nt
ClCc1nnc(-c2cc3c(s2)CCCC3)o1	-15.9	?	?	10.4µM*
COc1ccc(N2C(=O)CCC(C(=O)N3CCCCCC3)C2c2ccc(OC)c(OC)c2)cc1 (stereo unspecified)	5.0	1.7%	20.6%	-7.1%
SMILES	HCMV inh	HCV inhibitor	Pf growth 48h	Pf growth 96h
COc1ccc(-n2c(=O)c3ccc(C(=O)NCc4ccc(C)cc4)cc3n(CC(=O)Nc3ccc(C)cc3)c2=O)cc1	-70.8*	nt	nt	nt
CN(c1ccc(C(=O)NC2CC2)cc1)S(=O)(=O)c1ccccc1	48.7	-0.3%	4.65µM*	nt
CC1=C(C(=O)Nc2ccccc2)C(c2ccco2)NC(=O)N1 (stereo unspecified)	-97.4*	8.1%	nt	nt
CCN(CC)CCCNc1ccc2ncn3c4ccc(O)cc4c(=O)c1c23	-89.8*	?	nt	nt
COc1ccc(NC(=O)C2=C(C)Nc3nc(CCCO)nn3C2c2ccc(O)cc2)cc1 (stereo unspecified)	3.4	nt	nt	nt
C=CCn1cccc(C(=O)Nc2ccc(Cl)cc2)c1=O	12.6	11.2µM*	88.1%	110.5%
O=C(c1ccco1)N1N=C(c2cccs2)CC1c1ccccc1O (stereo unspecified)	-68.3*	-1.2%	8.28µM*	?
Cc1cc(C)c(S(=O)(=O)n2ccc(-c3ccc(OCCN(C)c4ccccn4)cc3)n2)c(C)c1	19.0	?	1.85µM*	7.38µM*
COc1ccc(NC(=O)c2cc(OC)c(OC)c(OC)c2)cc1S(=O)(=O)N1CCCCC1	122.4	?	-34.5%	?
COc1ccc(C(=O)c2coc3ccc(O)c(CN4CCCCC4)c23)cc1	-25.6	-3.9%	7.38µM*	56.7%
CCOc1ccc(C2c3c(oc4cc(C)c(C)cc4c3=O)C(=O)N2CCCN(C)C)cc1OC (stereo unspecified)	2.4	-19.1%	nt	?
Cc1ccc(C)c(NC(=O)CSc2ncc3c(n2)-c2ccc(Cl)cc2N(C)S3(=O)=O)c1	41.8	nt	nt	nt
Cc1cccc(N(Cc2ccccc2)C(=O)c2ccc(CS(C)(=O)=O)cc2)c1	-21.2	nt	-17.0%	?
COc1ccc(CN2CCC(=O)N([C@H](CO)c3ccccc3)CC2)cc1OC	18.9	15.3%	20.4%	-22.6%
CC(C)NC(=O)Cn1ccc2cc(S(=O)(=O)N3CCCCCC3)ccc21	-10.7	nt	nt	nt
COc1cccc(Cn2c(CNC(=O)CCc3ccccc3)nc3cccnc32)c1	0.9	nt	nt	nt
O=C(NCCNC1CCC(c2ccccc2)CC1)c1cccs1 (stereo unspecified)	-98.7*	?	-8.1%	-108.4%
COc1ccccc1C(=O)N/C(=C\c1ccccc1)C(=O)NC(C)C(=O)O (stereo unspecified)	3.0	6.1%	21.3%	9.28µM*
COc1ccc(Cn2cccc(NC(=O)Nc3cccc(OC)c3)c2=O)cc1	0.0	14.1µM*	61.3%	?
CC(=O)c1ccc(OCCNS(=O)(=O)c2ccc(-n3cnnn3)cc2)cc1	5.3	-10.0%	-27.3%	-28.0%
O=C(NCCC1CCCCN1S(=O)(=O)c1ccccc1)C(=O)NCc1ccc(F)cc1 (stereo unspecified)	-20.1	?	10.4µM*	?
COc1ccc(NC(=O)Cn2nc3c(cc2=O)CCCC3)cc1Cl	-15.2	nt	nt	nt
Cc1csc(NC(=O)CN2C(=O)c3ccccc3S2(=O)=O)n1	-2.2	12.9%	16.1%	13.1µM*
C=CC(C)(C)c1c(O)c(CC=C(C)C)c(O)c2c(=O)c3ccc(O)c(O)c3oc12	nt	11.2µM*	nt	nt
Cc1ccc2c(c1)N(CC(=O)Nc1ccccc1C(F)(F)F)C(=O)c1cccnc1O2	0.0	nt	nt	nt
Cc1nc2c(C(=O)N(C)Cc3ccccc3)c[nH]n2c(=O)c1Cc1ccc(Cl)cc1	-11.2	nt	nt	nt
